Experimental data from ChEMBL document CHEMBL3988442, “University of Dundee, Small-Polar-MMV Screening Library” (2021).
About 13,000 (27%) of roughly 48,000 compounds showed an effect of 50% or more. Some of the results follow.

Test system: Wolbachia pipientis
Assay: Anti-Wolbachia Cell-Based Screen
Type: functional
Parameters: scale not given: in the data most compounds retested in dose-response had high values
Details: 5 µM

First: O=C(Nc1ccc(CCN2CCC(O)CC2)cc1)Nc1cccnc1
Second: COc1ccc(C(=O)N2C[C@@H](O)[C@H](NCCc3ncccc3C)C2)cc1
The “Percent Effect” value of the first is lower: -10.88% for the first, 97.07% for the second.

Compared with `CCn1c(N)nc2cc(C(=O)N3CC(c4ccccn4)C3)cnc21`, `COc1ccc(C(=O)N2C[C@@H](O)[C@H](NCc3ncccc3C)C2)cc1` is higher in “Percent Effect” value: 10.45% for the first, 82.18% for the second.

Compared with `NC(=O)CC1CCN(S(=O)(=O)N2CCCC2c2ccco2)CC1` (stereo not drawn), `CCN1C(=O)CC[C@@H]2[C@H]1CCN2S(=O)(=O)c1cccs1` is higher in “Percent Effect” value: -25.34% for the first, 2.968% for the second.

Going from `Cc1cc(C(O)CCNC(=O)COc2ccccc2C)c(C)o1` (stereo not drawn) to `COc1ccccc1OCC(=O)NCc1ncc(C)c(OC)c1C`, the “Percent Effect” value rises from 9.318% to 12.71%.

Going from `Cc1ccccc1OCC(=O)NCC(c1ccc(N(C)C)cc1)N(C)C` (stereo not drawn) to `Cc1[nH]c2c(C)ccc(C)c2c1CC(=O)NCC(O)c1cccnc1` (stereo not drawn), the “Percent Effect” value falls from 129.5% to 0.3243%.

Compared with `O=C(O)c1cn(CC2CCCN(c3nccc4occc34)C2)nn1` (stereo not drawn), `O=C(CSCC1CC1)N1CCCC(c2nccn2Cc2ccncc2)C1` (stereo not drawn) is higher in “Percent Effect” value: 6.714% for the first, 26.77% for the second.

Compared with `Cc1ccc(CNc2ccccc2-n2ccc(C)n2)nc1`, `COc1ccc(C(=O)N2C[C@@H](O)[C@H](NCc3cnc(C)cn3)C2)cc1` is higher in “Percent Effect” value: -1.934% for the first, 111.7% for the second.

First: COc1ccc(C(=O)N2CCN(C(=O)Cn3nccc3C)CC2)cc1
Second: CNC(=O)[C@@H]1COC[C@H]2CN(C(=O)c3ccc(OC)cc3)C[C@H]21
The “Percent Effect” value of the first is higher: 4.431% for the first, -23.66% for the second.

First: O=C(c1ccc(-c2nc[nH]n2)cc1)N1CC[C@H](CO)[C@@H](O)C1
Second: C=Cc1ccc(C(=O)N2CCCC(Nc3ccc(OC)cc3)C2)cc1 (stereo not drawn)
The “Percent Effect” value of the first is lower: 11.14% for the first, 13.35% for the second.

Going from `COc1ccc(C2CCN(C(=O)c3ncccc3OC(C)C)C2)cc1` (stereo not drawn) to `COc1ccc2c(c1)nc1n2[C@@H](CNCc2ncccc2C)COC1`, the “Percent Effect” value falls from 4.794% to -5.483%.

Compared with `CC(C)CN1CCc2[nH]cnc2C12CCN(C(=O)c1ccc[nH]1)CC2`, `CC(=O)N[C@@H]1CN(C2CCN(c3ccccc3F)CC2)C[C@H]1C(C)C` is higher in “Percent Effect” value: 3.052% for the first, 33.97% for the second.

First: COC(=O)CC(c1cnn(C)c1)c1oc(C)cc(=O)c1O (stereo not drawn)
Second: COCCN1C(=O)CC[C@@H]2[C@H]1CCN2Cc1ccc(C)s1.O=C(O)C(F)(F)F
The “Percent Effect” value of the first is higher: 15.74% for the first, 3.422% for the second.

Compared with `Cn1cc(Cl)cc1C(=O)N1CCC2(CCCN(CC3CCC3)C2=O)C1` (stereo not drawn), `CO[C@H]1CO[C@@]2(CCCN(C(=O)C3=CCCCC3)C2)C1` is higher in “Percent Effect” value: -14.89% for the first, -11.4% for the second.

Compared with `CCOCCN(CCOCC)c1nc(C)nc2sccc12`, `OCc1cc2ccccc2nc1NCC1CCN(CC(F)(F)F)C1` (stereo not drawn) is higher in “Percent Effect” value: -8.835% for the first, -4.701% for the second.

Going from `CO[C@H]1CO[C@@]2(CCCN(C(=O)N3CCCC3)C2)C1` to `CO[C@@H]1CO[C@@]2(CCCN(C(=O)N3CCCC3)C2)C1`, the “Percent Effect” value rises from 89.24% to 89.36%.

Going from `CCO[C@@H]1CO[C@@]2(CCCN(C(=O)c3ccc(OC)c(F)c3)C2)C1` to `CCO[C@H]1CO[C@@]2(CCCN(C(=O)c3ccc(OC)c(F)c3)C2)C1`, the “Percent Effect” value rises from -6.158% to -0.1252%.

Compared with `CO[C@H]1CO[C@@]2(CCCN(C(=O)N(C)C)C2)C1`, `COCCN1C(=O)CC[C@@H]2[C@H]1CCN2C(=O)N(C)C` is lower in “Percent Effect” value: 112.3% for the first, 4.27% for the second.

First: O=C(N1CCCC1)N1CCC[C@]2(C[C@@H](OCc3ccncc3)CO2)C1.O=C(O)C(F)(F)F
Second: O=C(O)C(F)(F)F.O=S(=O)(C1CC1)N1CCO[C@H]2[C@H](OCCN3CCCC3)CC[C@@H]21
The “Percent Effect” value of the first is higher: -0.7527% for the first, -18.3% for the second.

Going from `CN(C)C(=O)c1noc2c1CN(C(=O)CCC1CCCCN1C)CC2` (stereo not drawn) to `CCCn1nc2c(cc1=O)CN(CC1CCCCO1)CC2` (stereo not drawn), the “Percent Effect” value falls from 11.84% to -1.903%.

Compared with `O=C(O)C(F)(F)F.O=C1CC[C@H]2[C@H](CCN2S(=O)(=O)C2CC2)N1CCN1CCCC1`, `O=C1CC[C@H]2[C@H](CCN2C(=O)C2CCCO2)N1CCN1CCCC1` (stereo partly drawn) is lower in “Percent Effect” value: 79.45% for the first, 13.58% for the second.

First: CCS(=O)(=O)N1CC[C@@H]2[C@H]1CCC(=O)N2CCOC
Second: COCCN1C(=O)CC[C@@H]2[C@@H]1CCN2S(=O)(=O)C1CC1
The “Percent Effect” value of the first is higher: 101.4% for the first, 90.99% for the second.

Compared with `COCCN1C(=O)CC[C@@H]2[C@H]1CCN2S(=O)(=O)c1cccs1`, `CN1C(=O)CC[C@@H]2[C@H]1CCN2S(=O)(=O)c1cccs1` is lower in “Percent Effect” value: 103.5% for the first, -22.4% for the second.

Going from `COCCN1C(=O)CC[C@@H]2[C@H]1CCN2C(=O)C1CCOCC1` to `O=C1CC[C@@H]2[C@@H](CCN2S(=O)(=O)C2CC2)N1CC1CC1`, the “Percent Effect” value rises from 5.34% to 105.6%.

First: COCCCN1C(=O)CC[C@H]2CN(Cc3ncc[nH]3)CC[C@H]21
Second: O=C([C@@H]1COC[C@H]2CN(C3CCCCC3)C[C@H]21)N1CCOCC1
The “Percent Effect” value of the first is lower: -5.769% for the first, -4.013% for the second.
